The supplement of paper PMC10981050
“And” between values parts separate entries of the source, which are not always exact repeats. Equal entries are not always repeated. Structures can show the parent of a compound that is named as a salt.

Key:
Test in all cases: cell viability relative to vehicle control; higher = less cytotoxic
Conditions in all cases: 10 µM
K562 = test system: K562
Procedure, shortened: (§1)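 Screening covered the Selleck bioactive, kinase and epigenetic probe libraries, less identity-inconsistent compounds, on CRISPR-edited mutant clones and isogenic wild-type clones of four leukaemia lines. Cells, at 2000 per well in 50 µL medium, received a single 10 µM acoustically dispensed dose. After 48 h the supernatant was removed and CellTiter-Glo luminescence was read. Viability was analysed in Genedata Screener as percent of the on-plate vehicle control.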

MARIMO = test system: MARIMO
Procedure, shortened: as §1

MOLM14 = test system: MOLM14
Procedure, shortened: as §1

OCI-AML2 = test system: OCI-AML2
Procedure, shortened: as §1

Compound | cell viability (K562; SRSF2 genotype: SRSF2 P95H/wt) | cell viability (K562; SRSF2 genotype: SRSF2 wt/wt) | cell viability (MARIMO; SRSF2 genotype: SRSF2 P95H/wt) | cell viability (MARIMO; SRSF2 genotype: SRSF2 wt/wt) | cell viability (MOLM14; SRSF2 genotype: SRSF2 P95H/wt) | cell viability (MOLM14; SRSF2 genotype: SRSF2 wt/wt) | cell viability (OCI-AML2; SRSF2 genotype: P95H/wt) | cell viability (OCI-AML2; SRSF2 genotype: wt/wt)
CN(C)c1ccc2c(c1)Sc1cc(N(C)C)ccc1N2 [TRx0237 (LMTX) mesylate] | 35.5% and 35.7% | 20.9% | 20.4% | 18.9% | 5.72% | 2.96% | 6.33% | 10.7%
CCOC(=O)COc1ccc(/C=C2/SC(=S)NC2=O)cc1OC | 90.9% and 94.4% | 94.3% | 88.8% | 101% | 2.04% | 3.45% | 104% | 91.8%
CC(C)c1noc(N2CCC(COc3ccc(-c4ccc(S(C)(=O)=O)cc4)nc3)CC2)n1 | 59.8% and 77.2% | 70.5% | 70% | 34.1% | 90.4% | 95.7% | 28.4% | 36.8%
C=C1CC23CCC4C(C)(C(=O)OC5OC(CO)C(O)C(O)C5O)CCCC4(C)C2CCC1(OC1OC(CO)C(O)C(OC2OC(CO)C(O)C(O)C2O)C1OC1OC(C)C(O)C(O)C1O)C3 (stereo not drawn) [Rebaudioside C] | 101% and 99.8% | 106% | 108% | 111% | 106% | 103% | 112% | 101%
C[C@@H]1O[C@@H](O[C@H]2[C@H](O[C@H]3CC[C@@]4(C)[C@@H](CC[C@]5(C)[C@@H]4CC=C4[C@@H]6CC(C)(C)CC[C@]6(C(=O)O[C@@H]6O[C@H](CO[C@@H]7O[C@H](CO)[C@@H](O)[C@H](O)[C@H]7O)[C@@H](O)[C@H](O)[C@H]6O)CC[C@]45C)[C@]3(C)CO)OC[C@H](O)[C@@H]2O)[C@H](O)[C@H](O[C@@H]2O[C@H](CO)[C@@H](O[C@@H]3O[C@H](CO)[C@@H](O)[C@H](O)[C@H]3O)[C@H](O)[C@H]2O)[C@H]1O [Macranthoidin B] | 86.7% and 84.6% | 85% | 83.6% | 94.2% | 86% | 86.6% | 91.4% | 86%
CC(=O)[O-].[K+] [Potassium acetate] | 100% and 97.3% | 103% | 106% | 97.5% | 96.7% | 99.6% | 111% | 93.4%
O=c1nc(N2CCOCC2)oc2c(-c3cccc4c3sc3ccccc34)cccc12 | 92.3% and 93.3% | 90.1% | 93.2% | 102% | 82.6% | 81.6% | 75.1% | 80.3%
Cc1cc(/N=N/c2ccc(S(=O)(=O)Nc3ccccn3)cc2)c(N)cc1O | 76.8% and 80.2% | 79.7% | 56.9% | 53.3% | 36.3% | 34.8% | 26.2% | 48.7%
COc1cc(CO)cc(OC)c1O [4-Hydroxy-3,5-dimethoxybenzyl alcohol] | 106% and 98.2% | 100% | 102% | 107% | 99.7% | 102% | 108% | 105%
CO/N=C(\C(=O)N[C@@H]1C(=O)N2C(C(=O)O)=C(CSC(=O)c3ccco3)CS[C@H]12)c1csc(N)n1 [Ceftiofur hydrochloride] | 98.4% and 82.1% | 83.7% | 89.1% | 93.9% | 91.5% | 93.5% | 93.4% | 95.4%
Cc1ccc(-n2[nH]c(C)c(N=Nc3cccc(-c4cccc(C(=O)O)c4)c3O)c2=O)cc1C [Eltrombopag] | 77.1% and 80.1% | 74.4% | 62.2% | 71.6% | 77% | 74.6% | 68.8% | 70.1%
CC1(C)CC[C@]2(C(=O)O)CC[C@]3(CO)C(=CC[C@@H]4[C@@]5(C)C[C@H](O)[C@H](O[C@@H]6O[C@H](CO)[C@@H](O)[C@H](O)[C@H]6O)[C@@](C)(C(=O)O)[C@@H]5CC[C@]43C)[C@@H]2C1 [Tenuifolin] | 102% and 96.9% | 105% | 104% | 112% | 99.4% | 108% | 102% | 103%
CCc1c2c(nc3ccc(O)cc13)-c1cc3c(c(=O)n1C2)COC(=O)[C@]3(O)CC | 10.1% and 21.4% | 13.4% | 5.36% | 3.23% | 1.02% | 0.95% | 0.48% | 1.9%
O=C(O)CCCNC(=O)c1cccnc1 [Pikamilone] | 109% and 105% | 119% | 97.1% | 105% | 99.9% | 106% | 114% | 118%
O=C(CCc1ccc(O)cc1)c1c(O)cc(O)cc1O[C@@H]1O[C@H](CO)[C@@H](O)[C@H](O)[C@H]1O [Phlorizin (Phloridzin)] | 104% and 94.2% | 92.3% | 93% | 102% | 92.2% | 94.8% | 90.1% | 91.7%
COc1ccc2c3c1O[C@H]1C[C@@H](O)C=C[C@@]31CCN(C)C2 [Galanthamine] | 103% and 106% | 99.9% | 102% | 106% | 97.9% | 105% | 109% | 95%
Cc1cn(CCN2CCN(c3ccccc3-c3cc(C#N)cc(C(=O)NCCCN4CCCC4)c3)CC2)c2ccccc12 | 0.16% and 0.18% | 0.16% | 0.17% | 0.22% | 0.12% | 0.12% | 0.03% | 0.1%
O=C(O)Cc1cccc2ccccc12 [Potassium 1-Naphthaleneacetate] | 92.5% and 95.9% | 97% | 97.4% | 97.8% | 90.8% | 95.4% | 103% | 98.8%

Compound | cell viability (K562; SRSF2 genotype: SRSF2 P95H/wt) | cell viability (K562; SRSF2 genotype: SRSF2 wt/wt) | cell viability (MARIMO; SRSF2 genotype: SRSF2 P95H/wt) | cell viability (MARIMO; SRSF2 genotype: SRSF2 wt/wt) | cell viability (MOLM14; SRSF2 genotype: SRSF2 P95H/wt) | cell viability (MOLM14; SRSF2 genotype: SRSF2 wt/wt) | cell viability (OCI-AML2; SRSF2 genotype: P95H/wt) | cell viability (OCI-AML2; SRSF2 genotype: wt/wt)
CC[C@H](c1ccc(O)cc1)[C@@H](CC)c1ccc(O)cc1 [Hexestrol (Bibenzyl)] | 96.8% and 102% | 96.9% | 94.6% | 101% | 99.7% | 103% | 100% | 91.9%
CC[C@@]1(O)C(=O)OCc2c1cc1n(c2=O)Cc2cc3cc(O)ccc3nc2-1 [Hydroxy Camptothecine] | 10.4% and 26.6% | 9.83% | 4.88% | 4.13% | 0.53% | 0.32% | 0.49% | 2.23%
O=c1cc(-c2cccc3c2Sc2ccccc2S3)oc(N2CCOCC2)c1 | 98.7% and 93.1% | 91.2% | 105% | 103% | 93.6% | 95.5% | 85.7% | 88.8%
Nc1nc(N)c2nc(-c3cccc(O)c3)cnc2n1 | 80.3% and 89.9% | 83.4% | 63.7% | 59.2% | 57.2% | 57.8% | 48.7% | 53.1%
O=C(O)C1=CO[C@@H](O[C@@H]2O[C@H](CO)[C@@H](O)[C@H](O)[C@H]2O)[C@@H]2C(CO)=CC[C@H]12 [Geniposidic acid] | 105% and 91.2% | 93.8% | 89.8% | 105% | 92.5% | 91.6% | 90.8% | 107%
CN(CCOc1ccc(CC2SC(=O)NC2=O)cc1)c1ccccn1 (stereo not drawn) [Rosiglitazone (Avandia)] | 101% and 90.7% | 85% | 89.6% | 101% | 90% | 96.6% | 94% | 101%
OCCOCCN1CCN(Cc2cccc(Oc3ccccc3)c2)CC1 | 97.6% and 99.2% | 94% | 90% | 99.3% | 94.5% | 99.8% | 84% | 93.8%
CC[C@@H](N)CNc1ccnc(-c2cc(-c3cnn(C)c3)ccc2O)n1 | 5.05% and 8.35% | 7.08% | 2.69% | 1.1% | 0.8% | 0.44% | 1.45% | 10.8%
O=C(O)CSc1cc(NS(=O)(=O)c2ccc(Br)cc2)c2ccccc2c1O | 86.4% and 79.9% | 94.8% | 95.5% | 94.5% | 73.9% | 89.3% | 97.9% | 107%
OCCN1C[C@H](O)[C@@H](O)[C@H](O)[C@H]1CO [Miglitol (Glyset)] | 98.3% and 109% | 101% | 106% | 102% | 106% | 106% | 107% | 94.9%
O=C(Nc1cccc(Cl)c1)Nc1ncc(CCNc2ncnc3ccsc23)s1 [SNS-314 Mesylate] | 63.5% and 68.5% | 75.3% | 68.8% | 76.5% | 18.7% | 12.8% | 28.2% | 30.8%
O=c1cc(-c2ccc(O)c(O)c2)oc2cc(O)cc(O)c12 [Luteolin] | 90.8% and 84.6% | 85.5% | 65.7% | 82.6% | 53% | 57% | 67.3% | 58.9%
Cc1ccc(-c2cc(C(F)(F)F)nn2-c2ccc(S(N)(=O)=O)cc2)cc1 [Celecoxib] | 94.3% and 106% | 94.1% | 99.1% | 104% | 101% | 101% | 122% | 96.5%
CN1C(=O)[C@@H](NC(=O)c2n[nH]c(Cc3ccccc3)n2)COc2ccccc21 | 97.3% and 106% | 103% | 103% | 105% | 103% | 106% | 106% | 106%
COc1cc2ncnc(Nc3cccc(Cl)c3)c2cc1OC [AG-1478 (Tyrphostin AG-1478)] | 75% and 83.2% | 76.4% | 81.7% | 90% | 59.7% | 67.6% | 58% | 62.2%
CC(C(=O)O)c1ccc2c(c1)CC(=O)c1ccccc1S2 (stereo not drawn) [Zaltoprofen] | 102% and 98.4% | 97.7% | 96.8% | 103% | 99.1% | 98.8% | 94.4% | 104%
CC1=C(CSC(=S)N2CCCCC2)C(=O)c2ccccc2C1=O [PKM2 inhibitor(compound 3k)] | 3.74% and 0.42% | 8.02% | 0.75% | 0.85% | 0.19% | 0.21% | 0.2% | 1.51%
CCc1cccc2c3c([nH]c12)C(CC)(CC(=O)O)OCC3 (stereo not drawn) [Etodolac (Lodine)] | 99.4% and 101% | 92.6% | 89.7% | 96.5% | 93% | 97.8% | 86.8% | 93.7%
